The values below come from article PMC4336329 (PLoS ONE, 2015).

Among all 310,000 compounds or so, about 14,000 (4.5%) showed an effect of 50% or more. Effects have a minus sign here. The sample as a whole holds a higher share of strong results than the screen did.
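Also: peak tail current of the secondary pulse compared with the same well before compound.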

human ether-à-go-go-related gene (hERG) potassium channel, sequence (Q12809 whole entry, looked up): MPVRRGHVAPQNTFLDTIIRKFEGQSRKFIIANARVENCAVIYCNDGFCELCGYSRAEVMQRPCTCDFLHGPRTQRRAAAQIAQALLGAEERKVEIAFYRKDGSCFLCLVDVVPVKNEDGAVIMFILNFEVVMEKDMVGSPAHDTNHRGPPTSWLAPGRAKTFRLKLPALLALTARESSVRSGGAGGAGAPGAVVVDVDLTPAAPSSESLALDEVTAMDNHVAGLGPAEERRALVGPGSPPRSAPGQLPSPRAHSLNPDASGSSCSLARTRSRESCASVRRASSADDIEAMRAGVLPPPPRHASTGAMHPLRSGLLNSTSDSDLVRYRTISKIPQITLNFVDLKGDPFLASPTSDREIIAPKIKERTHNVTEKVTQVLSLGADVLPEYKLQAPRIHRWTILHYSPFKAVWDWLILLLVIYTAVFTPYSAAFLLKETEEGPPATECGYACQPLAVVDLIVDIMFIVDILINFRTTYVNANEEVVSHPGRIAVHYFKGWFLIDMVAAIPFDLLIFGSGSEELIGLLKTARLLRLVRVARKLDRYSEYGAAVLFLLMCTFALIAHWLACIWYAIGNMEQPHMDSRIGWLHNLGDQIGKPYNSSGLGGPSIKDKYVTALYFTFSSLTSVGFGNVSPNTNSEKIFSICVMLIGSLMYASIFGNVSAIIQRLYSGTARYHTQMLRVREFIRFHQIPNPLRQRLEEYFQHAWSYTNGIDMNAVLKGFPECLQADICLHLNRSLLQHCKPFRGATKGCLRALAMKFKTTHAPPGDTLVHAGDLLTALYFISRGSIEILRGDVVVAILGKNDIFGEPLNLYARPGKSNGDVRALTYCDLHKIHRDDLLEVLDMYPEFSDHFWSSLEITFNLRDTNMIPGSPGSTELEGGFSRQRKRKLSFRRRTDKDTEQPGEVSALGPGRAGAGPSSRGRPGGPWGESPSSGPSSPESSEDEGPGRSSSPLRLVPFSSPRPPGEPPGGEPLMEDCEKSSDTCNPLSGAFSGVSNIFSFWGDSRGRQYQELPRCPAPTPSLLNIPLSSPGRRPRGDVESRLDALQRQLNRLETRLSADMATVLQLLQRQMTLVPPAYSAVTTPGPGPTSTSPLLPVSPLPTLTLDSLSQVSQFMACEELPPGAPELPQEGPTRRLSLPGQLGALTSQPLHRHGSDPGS

The test addresses human ether-à-go-go-related gene (hERG) potassium channel (human, UniProt Q12809). The test can be described thus: primary screen, population patch clamp on CHO cells stably expressing hERG; higher = less effect of the substance.
Turning to `CC1(C)CC(=O)C(C=NCCN2CCN(C(=O)Cc3ccc(F)cc3)CC2)=C(O)C1`, the “hERG current change (%, negative = inhibition) at 10uM” value stood at -23.5%.
As to `O=C(COC(=O)COc1cccc(C(F)(F)F)c1)NC(=O)NC1CCCCC1`, the “hERG current change (%, negative = inhibition) at 10uM” value is -1.9%.
Take `CCCCCCc1ccc(N2C[C@H](CCCCC)[C@@H](CC(=O)NCc3ccccc3)C2=O)cc1`: the “hERG current change (%, negative = inhibition) at 10uM” value turned out to be -1.8%.
As for `CCOC(=O)C1CCN(C2=NC(=O)/C(=C/c3ccccc3OC)S2)CC1`, the “hERG current change (%, negative = inhibition) at 10uM” value is recorded as -22.9%.
Next, `O=C(CCOc1ccccc1)Nc1ccnn1C1CCN(Cc2ccc(CO)o2)CC1`: 6.52%; `C[C@H](NC(=O)[C@@H]1Cc2ccccc2CN1)C(=O)Nc1ccc2c(c1)OCCO2`: 3.18%.
Next, `COc1cc2c(C(=O)N3CCN(C4CCCCC4)CC3)cn(CC(C)C)c(=O)c2cc1OC`: -63.3%; `Cc1ccsc1C(=O)C1CCCN(Cc2cccn2-c2ccc(Cl)cn2)C1` (stereo not drawn): -77.6%.
As to `Cc1ccsc1C(=O)C1CCCN(Cc2ccccc2O)C1` (stereo not drawn), the “hERG current change (%, negative = inhibition) at 10uM” value was -48.1%.
With `O=C(C[n+]1cccc(CO)c1)Nc1nc2ccccc2s1.[Cl-]` the figure was -9.18%; with `O=C(NCCc1c[nH]c2ccccc12)/C(=C\c1cccnc1)NC(=O)c1ccco1`, -65.1%; with `CCC(C)(C)C1CCC(NC(=O)N2CCN(c3ccccc3O)CC2)CC1` (stereo not drawn), -6.84%.
Next, `Cc1nc(N2CCN(Cc3nc4ccccc4[nH]3)CC2)c2oc3ccccc3c2n1`: -52.1%.
Next, `CN(CCOc1ccccc1)C(=S)Nc1ccc(OC(F)F)cc1`: -55.2%; `C=CCc1cc(C)ccc1OCC(O)CN1CCN(c2ccccc2)CC1` (stereo not drawn): -47.5%.
As for `CC(C)=CC(=O)OCC(=O)Nc1cc([N+](=O)[O-])ccc1F`, the “hERG current change (%, negative = inhibition) at 10uM” value is on record as 0.461%.
For the compound `Br.CC(C)(C)c1ccc(CN2C3=NCCCN3c3ccccc32)cc1`, the “hERG current change (%, negative = inhibition) at 10uM” value is listed as -77.6%.
Turning to `CCc1cc2c(=O)n(Cc3ccco3)c(SCC(=O)NC3CCS(=O)(=O)C3)nc2s1` (stereo not drawn), the “hERG current change (%, negative = inhibition) at 10uM” value was -72.2%.
With `Cc1nn(Cc2ccccc2Cl)c2sc(C(=O)NC(C)(C)C)cc12` the figure was 10.7%; with `Cc1nn(C2CCOC(C)(C)C2)c2c1C(c1ccc(OC(C)C)cc1)SCC(=O)N2` (stereo not drawn), -15.5%.
In the case of `Cc1cc(Cl)ccc1OCC(=O)Nc1cccc(S(=O)(=O)N2CCCC2)c1`, the “hERG current change (%, negative = inhibition) at 10uM” value was -1.87%.
Take `CCN(c1ccccc1)S(=O)(=O)c1ccc(N2CCN(c3ccccc3O)CC2)nc1`: the “hERG current change (%, negative = inhibition) at 10uM” value is given as -0.538%.
With `CCn1cc(CN2CCC(n3nccc3NC(=O)CCOc3ccccc3)CC2)cn1` the figure was -12.9%; with `CCOC(=O)COc1coc(CN2CCN(c3ccccc3)CC2)cc1=O`, 9.43%; with `CCOc1ccc(N2C(=O)C3C(c4ccc(O)cc4)NC(CCSC)(C(=O)OC)C3C2=O)cc1` (stereo not drawn), -12.3%.
On to `CC(C)c1ccccc1OCCNC(=O)c1cccnc1`, for which the “hERG current change (%, negative = inhibition) at 10uM” value worked out at -1.33%.
With `CCCCCN(C(=O)CCC(=O)OCc1cccc(Cl)c1)c1c(N)n(CCCC)c(=O)[nH]c1=O`, the “hERG current change (%, negative = inhibition) at 10uM” value was 8.16%.
Next, `CC(OC(=O)/C=C/c1ccco1)C(=O)Nc1cccc([N+](=O)[O-])c1` (stereo not drawn): 6.57%; `CC(C)(C)c1nnc(NC(=O)c2cc(-c3ccccc3)nc3ccccc23)s1`: 17.3%; `C=CCN=C1CC(C)(C)CC(=O)/C1=C(\O)c1ccccc1`: -6.18%.
Next, `CCOC(=O)N1CCN(C(=O)CN(Cc2ccc(Cl)cc2)S(C)(=O)=O)CC1`: -15.5%; `CN(C)CCCN(C(=O)c1ccc2c(c1)CCCC2)c1nc2c(F)cccc2s1.Cl`: -70%; `COc1ccc(-c2csc(NC(=O)c3ccc(C(C)(C)C)cc3)c2C(=O)O)cc1`: 24.9%.
Consider `O=C(CCC1CCCN(Cc2ccc(O)c(Cl)c2)C1)NCc1ccccc1F` (stereo not drawn), for which the “hERG current change (%, negative = inhibition) at 10uM” value was -43.2%.
With `Cc1cc(C)c(Nc2cc(S(=O)(=O)[O-])c(N)c3c2C(=O)c2ccccc2C3=O)c(C)c1.[Na+]` the figure was 12%.
With `COC(=O)Cn1c(=O)cnc2ccccc21` the figure was -2.96%.
On to `O=C(CSc1nnnn1C1CCCCC1)NNC(=O)c1ccco1`, for which the “hERG current change (%, negative = inhibition) at 10uM” value is on record as 11.3%.
For the compound `Cc1nn(C)c(Oc2cccc(Cl)c2)c1C#N`, the “hERG current change (%, negative = inhibition) at 10uM” value was found to be 8.31%.
`CCOc1ccccc1C(=O)Nc1nnc(C(C)C)s1`: the “hERG current change (%, negative = inhibition) at 10uM” value turned out to be -1.92%.
Next, `CCOC(=O)c1cnc2ccccc2c1Nc1cc(C(=O)O)ccc1C`: 14.9%.
`CCOc1cccc2sc(N(CCN(C)C)C(=O)CCS(=O)(=O)c3ccccc3)nc12.Cl`: the “hERG current change (%, negative = inhibition) at 10uM” value was -23.5%.
Take `Cc1cc(C)n(-c2nc(SCC(=O)O)c3c4c(sc3n2)CCCC4)n1`: the “hERG current change (%, negative = inhibition) at 10uM” value is listed as 6.68%.
For the compound `CCOC(=O)N1CCN(S(=O)(=O)c2ccc([N+](=O)[O-])cc2)CC1`, the “hERG current change (%, negative = inhibition) at 10uM” value was -23.9%.
With `COc1ccc(CCN=c2c([N+](=O)[O-])nn(-c3cccc(C)c3)n2O)cc1OC` the figure was -34.1%.
Next, `CCCC(=O)N1CCN(c2nc3ccccc3s2)CC1`: -24.7%; `COc1ccc(S(=O)(=O)NC(C)(C)C)cc1-c1nnc2c3ccccc3c(C)nn12`: -5.05%.
With `O=C(CN(CCc1ccccc1)C(=O)Cn1nnc(-c2cccs2)n1)NCc1ccco1` the figure was -38.7%; with `COc1ccc(OC)c(S(=O)(=O)N(C)CC(=O)Nc2ccccc2OC)c1`, -20.2%; with `COc1ccc(/C=N\N2CCN(Cc3ccccc3Cl)CC2)cc1.Cl`, -62.4%.
In the case of `Cc1cccc(OCC(=O)OCC(=O)c2c(N)n(C)c(=O)n(C)c2=O)c1`, the “hERG current change (%, negative = inhibition) at 10uM” value is -13.1%.
Turning to `COc1ccc(C(=O)C2CCCN(Cc3ccc(C#CCCO)cc3)C2)c(OC)c1` (stereo not drawn), the “hERG current change (%, negative = inhibition) at 10uM” value was -51.2%.
On to `Cc1cccc(C)c1NC(=O)C1(N(Cc2ccco2)C(=O)c2ccccn2)CCCC1`, for which the “hERG current change (%, negative = inhibition) at 10uM” value is 5.95%.
`CC(C)c1nc2ccc(NC(=O)C34CC5CC(CC(C5)C3)C4)cc2[nH]1`: the “hERG current change (%, negative = inhibition) at 10uM” value is listed as 4.9%.
Turning to `CCc1cc2c3c(c1)C(C)CC(C)(C)N3C(=O)C2=O` (stereo not drawn), the “hERG current change (%, negative = inhibition) at 10uM” value amounted to -15.6%.
For the compound `CN1CCN(c2ccccc2NC(=O)c2ccc(OCc3ccccc3)cc2)CC1`, the “hERG current change (%, negative = inhibition) at 10uM” value is on record as -41.9%.
`CCOC(=O)c1[nH]c2ccc(OC)cc2c1NC(=O)c1ccccc1C(=O)O`: the “hERG current change (%, negative = inhibition) at 10uM” value is on record as 14.2%.
Turning to `Nc1ccc2sc(N)nc2c1`, the “hERG current change (%, negative = inhibition) at 10uM” value was 12.2%.
